DUX4 txn inh: DUX4-mediated transcription inhibition; 293T-iDUX4 ZSCAN4-Gaussia luciferase reporter, 24 h; hits give low values; activity change, negative = inhibition, % (test concentration not listed); actives 0.8% (n = 37,000);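 active = mean inhibition of at least 10% in the main channel, exceeding the control channel by a set limit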
Of the large screens only hits and unclear results are named; the others gave an inactive call. The full list was thinned out, with hits kept by preference.

COC(=O)C[C@@H]1CC[C@@H]2NC[C@H](O)COC[C@H]2O1	none
O=C(Cc1ccncc1)N1CCCCN2[C@H](CO)[C@H](c3ccc(C#Cc4ccccc4F)cc3)[C@@H]2C1	DUX4 txn inh -38.5
O=C(Cc1ccccc1)N1CCCCN2[C@H](CO)[C@@H](c3ccc(C#CC4(O)CCCC4)cc3)[C@@H]2C1	none
CN(C)CC#Cc1ccc([C@@H]2[C@@H](CO)N3CCCCN(C(=O)Cc4ccccn4)C[C@@H]23)cc1	none
O=C(Cc1ccncc1)N1CCCCN2[C@H](CO)[C@@H](c3ccc(-c4ccncc4)cc3)[C@H]2C1	none
